# Test results published in PubChem BioAssay AID1159580 (chemical genetic matrix, 2015).
# In all, about 5,500 compounds went through this assay and about 2,000 (36%) were called active. Not shown: some 18% with an inconclusive outcome. The list shows a part of the results. A number with no mark means an inactive call. Rule as the data show it: active = normalized growth mostly below about 0.91 (no sharp cut-off); inconclusive = no clear call, values can overlap the other calls; inactive = mostly above about 0.92.
# Assay: chemical genetic growth profiling, strain panel (AID 1159580);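 also: tested at 20 µM; growth read once vehicle control cultures reached saturation at 30 °C; 1 = growth at the plate median or of vehicle wells; lower values mean less growth of the strain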
# Settings: S. cerevisiae deletion strains, growth OD
# [1] = locus YDL101C, strain DUN1, active compounds read low
# [2] = locus YHR030C, strain SLT2, active compounds read low
# [3] = locus YAR019C, strain CDC15, active compounds read low
# [4] = locus YBL105C, strain PKC1, active compounds read low
# [5] = locus YBR135W, strain CKS1, active compounds read low
# [6] = locus YBR136W, strain MEC1, active compounds read low
# [7] = locus YBR160W, strain CDC28, active compounds read low
# [8] = locus YDL017W, strain CDC7, active compounds read low
# [9] = locus YDL028C, strain MPS1, active compounds read low
# [10] = locus YDL108W, strain KIN28, active compounds read low
# [11] = locus YDL132W, strain cdc53, active compounds read low
# [12] = locus YDL214C, strain PRR2, active compounds read low
# [13] = locus YDR052C, strain DBF4, active compounds read low
# [14] = locus YDR054C, strain cdc34, active compounds read low
# [15] = locus YDR226W, strain ADK1, active compounds read low
# [16] = locus YDR477W, strain SNF1, active compounds read low
# [17] = locus YER123W, strain YCK3, active compounds read low
# [18] = locus YER133W, strain GLC7, active compounds read low
# [19] = locus YFL009W, strain cdc4, active compounds read low
# [20] = locus YFL029C, strain CAK1, active compounds read low
# [21] = locus YFR003C, strain YPI1, active compounds read low
# [22] = locus YFR019W, strain FAB1, active compounds read low
# [23] = locus YFR028C, strain CDC14, active compounds read low
# [24] = locus YGR040W, strain KSS1, active compounds read low
# [25] = locus YGR052W, strain FMP48, active compounds read low
# [26] = locus YGR092W, strain DBF2, active compounds read low
# [27] = locus YHR079C, strain IRE1, active compounds read low
# [28] = locus YHR082C, strain KSP1, active compounds read low
# [29] = locus YHR205W, strain SCH9, active compounds read low
# [30] = locus YIL147C, strain SLN1, active compounds read low
# [31] = locus YJL095W, strain BCK1, active compounds read low
# [32] = locus YJL128C, strain PBS2, active compounds read low
# [33] = locus YJL157C, strain FAR1, active compounds read low
# [34] = locus YJR016C, strain ILV3, active compounds read low
# [35] = locus YJR066W, strain TOR1 (second series), active compounds read low
# [36] = locus YJR066W, strain TOR1, active compounds read low
# [37] = locus YKL048C, strain ELM1, active compounds read low
# [38] = locus YKL067W, strain YNK1, active compounds read low
# [39] = locus YKL101W, strain HSL1, active compounds read low
# [40] = locus YKL193C, strain SDS22, active compounds read low
# [41] = locus YKL203C, strain TOR2, active compounds read low
# [42] = locus YLR113W, strain HOG1, active compounds read low
# [43] = locus YLR133W, strain CKI1, active compounds read low
# [44] = locus YLR403W, strain SFP1, active compounds read low
# [45] = locus YML070W, strain DAK1, active compounds read low
# [46] = locus YMR001C, strain CDC5, active compounds read low
# [47] = locus YMR205C, strain PFK2 (second series), active compounds read low
# [48] = locus YMR277W, strain FCP1, active compounds read low
# [49] = locus YNL006W, strain LST8, active compounds read low
# [50] = locus YNL020C, strain ARK1, active compounds read low
# [51] = locus YNL161W, strain CBK1, active compounds read low
# [52] = locus YNL183C, strain NPR1, active compounds read low
# [53] = locus YNL207W, strain RIO2, active compounds read low
# [54] = locus YNL222W, strain SSU72, active compounds read low
# [55] = locus YNL307C, strain MCK1 (second series), active compounds read low
# [56] = locus YOL078W, strain AVO1, active compounds read low
# [57] = locus YOL136C, strain PFK27, active compounds read low
# [58] = locus YOR061W, strain CKA2, active compounds read low
# [59] = locus YOR119C, strain RIO1, active compounds read low
# [60] = locus YOR231W, strain MKK1, active compounds read low
# [61] = locus YOR329C, strain SCD5, active compounds read low
# [62] = locus YPL031C, strain PHO85, active compounds read low
# [63] = locus YPL153C, strain RAD53, active compounds read low
# [64] = locus YPL204W, strain HRR25, active compounds read low
# [65] = locus YPL209C, strain IPL1, active compounds read low
# [66] = locus YPL256C, strain CLN2, active compounds read low
# [67] = locus YPR025C, strain CCL1, active compounds read low
# [68] = locus YPR106W, strain ISR1, active compounds read low
# [69] = locus YPR111W, strain DBF20, active compounds read low
# [70] = strain NNK1, active compounds read low
# [71] = strain TSCII, active compounds read low
smiles,measurement,setting,value
CC(C)(C)OC(=O)NCc1n[nH]c(=S)n1-c1ccccc1,normalized growth,"locus YAL013W, strain DEP1, active compounds read low",1.03
same,normalized growth,"locus YBR229C, strain ROT2, active compounds read low",1.01
same,normalized growth,[1],1.02
same,normalized growth,"locus YDL134C, strain PPH21, active compounds read low",1.01
same,normalized growth,"locus YDR150W, strain NUM1, active compounds read low",1
same,normalized growth,"locus YEL061C, strain CIN8, active compounds read low",0.993
same,normalized growth,"locus YGR078C, strain PAC10, active compounds read low",1.01
same,normalized growth,"locus YGR229C, strain SMI1, active compounds read low",0.999
same,normalized growth,[2],1.09
same,normalized growth,"locus YHR087W, strain rtc3, active compounds read low",1.01
same,normalized growth,"locus YJR043C, strain POL32, active compounds read low",1.04
same,normalized growth,"locus YJR075W, strain HOC1, active compounds read low",0.995
same,normalized growth,"locus YLR039C, strain RIC1, active compounds read low",0.998
same,normalized growth,"locus YLR058C, strain SHM2 (second series), active compounds read low",1.02
same,normalized growth,"locus YLR085C, strain ARP6, active compounds read low",1.02
same,normalized growth,"locus YLR262C, strain YPT6, active compounds read low",1.07
same,normalized growth,"locus YML094W, strain GIM5, active compounds read low",1.01
same,normalized growth,"locus YMR219W, strain ESC1, active compounds read low",1.01
same,normalized growth,"locus YMR263W, strain SAP30, active compounds read low",1.01
same,normalized growth,"locus YNL153C, strain GIM3, active compounds read low",0.958
same,normalized growth,"locus YNL298W, strain CLA4 (second series), active compounds read low",1.06
same,normalized growth,"locus YNL322C, strain KRE1, active compounds read low",0.999
same,normalized growth,"locus YNR030W, strain Alg12, active compounds read low",1.01
same,normalized growth,"locus YPL055C, strain LGE1, active compounds read low",1.02
same,normalized growth,"locus YPL241C, strain CIN2, active compounds read low",0.994
same,normalized growth,"locus YPR135W, strain CTF4, active compounds read low",1.12
FC(F)(F)Oc1ccc(OCc2n[nH]c(=S)n2-c2ccc(Cl)cc2)cc1,normalized growth,[3],0.984
same,normalized growth,[4],0.986
same,normalized growth,[5],0.989
same,normalized growth,[6],0.996
same,normalized growth,[7],0.991
same,normalized growth,[8],0.995
same,normalized growth,[9],0.99
same,normalized growth,[1],0.983
same,normalized growth,[10],0.987
same,normalized growth,[11],0.981
same,normalized growth,[12],1
same,normalized growth,[13],0.987
same,normalized growth,[14],0.989
same,normalized growth,[15],0.98
same,normalized growth,[16],0.994
same,normalized growth,[17],0.889
same,normalized growth,[18],1
same,normalized growth,[19],0.988
same,normalized growth,[20],0.985
same,normalized growth,[21],0.987
same,normalized growth,[22],0.988
same,normalized growth,[23],0.989
same,normalized growth,[24],1.01
same,normalized growth,[25],1.1
same,normalized growth,[26],0.944
same,normalized growth,[2],0.967
same,normalized growth,[27],1.07
same,normalized growth,[28],1.05
same,normalized growth,[29],1.01
same,normalized growth,[30],0.988
same,normalized growth,[31],1.15
same,normalized growth,[32],0.956
same,normalized growth,[33],1
same,normalized growth,[34],0.996
same,normalized growth,[35],0.986
same,normalized growth,[36],1.13
same,normalized growth,[37],0.965
same,normalized growth,[38],1.02
same,normalized growth,[39],0.986
same,normalized growth,[40],0.982
same,normalized growth,[41],1.05
same,normalized growth,[42],1.07
same,normalized growth,[43],1
same,normalized growth,[44],1
same,normalized growth,[45],1.01
same,normalized growth,[46],0.983
same,normalized growth,[47],1.01
same,normalized growth,[48],0.99
same,normalized growth,[49],0.986
same,normalized growth,[50],0.994
same,normalized growth,[51],0.989
same,normalized growth,[52],1.12
same,normalized growth,[53],0.99
same,normalized growth,[54],0.985
same,normalized growth,[55],0.999
same,normalized growth,[56],0.986
same,normalized growth,[57],0.994
same,normalized growth,[58],1.01
same,normalized growth,[59],1.02
same,normalized growth,[60],1.09
same,normalized growth,[61],0.99
same,normalized growth,[62],0.973
same,normalized growth,[63],0.983
same,normalized growth,[64],0.975
same,normalized growth,[65],0.987
same,normalized growth,[66],1.04
same,normalized growth,[67],0.991
same,normalized growth,[68],0.996
same,normalized growth,[69],0.992
same,normalized growth,[70],0.999
same,normalized growth,[71],0.987
FC(F)(F)Sc1ccc(OCc2n[nH]c(=S)n2-c2ccccc2)cc1,normalized growth,[3],0.989
same,normalized growth,[4],0.983
same,normalized growth,[5],0.988
same,normalized growth,[6],0.983
same,normalized growth,[7],0.988
same,normalized growth,[8],0.987
same,normalized growth,[9],0.986
same,normalized growth,[1],0.981
same,normalized growth,[10],0.987
same,normalized growth,[11],0.993
same,normalized growth,[12],0.945
same,normalized growth,[13],0.989
same,normalized growth,[14],0.978
same,normalized growth,[15],0.981
same,normalized growth,[16],0.943
same,normalized growth,[17],0.873
same,normalized growth,[18],0.911
same,normalized growth,[19],0.983
same,normalized growth,[20],0.989
same,normalized growth,[21],0.988
same,normalized growth,[22],0.936
same,normalized growth,[23],0.993
same,normalized growth,[24],0.949
same,normalized growth,[25],0.939
same,normalized growth,[26],0.874
same,normalized growth,[2],0.814 (active)
same,normalized growth,[27],0.896
same,normalized growth,[28],0.963
same,normalized growth,[29],0.957
same,normalized growth,[30],0.984
same,normalized growth,[31],0.917
same,normalized growth,[32],0.94
same,normalized growth,[33],0.92
same,normalized growth,[34],0.984
same,normalized growth,[35],0.906
same,normalized growth,[36],0.945
same,normalized growth,[37],0.953
same,normalized growth,[38],0.934
same,normalized growth,[39],0.891
same,normalized growth,[40],0.994
same,normalized growth,[41],0.961
same,normalized growth,[42],0.82 (active)
same,normalized growth,[43],0.938
same,normalized growth,[44],0.954
same,normalized growth,[45],0.92
same,normalized growth,[46],0.991
same,normalized growth,[47],0.946
same,normalized growth,[48],0.992
same,normalized growth,[49],0.986
same,normalized growth,[50],0.904
same,normalized growth,[51],0.986
same,normalized growth,[52],0.879
same,normalized growth,[53],0.985
same,normalized growth,[54],0.99
same,normalized growth,[55],0.91
same,normalized growth,[56],0.996
same,normalized growth,[57],0.931
same,normalized growth,[58],0.971
same,normalized growth,[59],1
same,normalized growth,[60],0.907
same,normalized growth,[61],0.985
same,normalized growth,[62],0.909
same,normalized growth,[63],0.916
same,normalized growth,[64],0.893
same,normalized growth,[65],0.984
same,normalized growth,[66],0.82 (active)
same,normalized growth,[67],0.989
same,normalized growth,[68],0.979
same,normalized growth,[69],0.959
same,normalized growth,[70],0.977
same,normalized growth,[71],0.983
